# Source: PubChem (several laboratories)
# Most compounds without a hit are left out; they make up all but 32% or so of the library.
# PostGolgi yeast = growth inhibition of a yeast mutant, post-Golgi transport screen. inhibition, % at 10 µM. post-Golgi transport phenotypic cell assay. 98,000 compounds, 0.9% hits;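 also: yeast cells grown in 1536-well plates; yeast grown about 18 h at 30C before absorbance read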
# CYP2C19 inhib = blocks human cytochrome P450 2C19; P33261; CYP2C19 Supersomes, luciferin-H EGE luminescence, 30 min; inhibition, % at 5 µM; 96,000 compounds, 21% hits;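 active = CYP2C19 inhibition above a set limit at 5 µM in the primary screen, cut at about 50% in these data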
# Target sequence (P33261 whole entry, looked up): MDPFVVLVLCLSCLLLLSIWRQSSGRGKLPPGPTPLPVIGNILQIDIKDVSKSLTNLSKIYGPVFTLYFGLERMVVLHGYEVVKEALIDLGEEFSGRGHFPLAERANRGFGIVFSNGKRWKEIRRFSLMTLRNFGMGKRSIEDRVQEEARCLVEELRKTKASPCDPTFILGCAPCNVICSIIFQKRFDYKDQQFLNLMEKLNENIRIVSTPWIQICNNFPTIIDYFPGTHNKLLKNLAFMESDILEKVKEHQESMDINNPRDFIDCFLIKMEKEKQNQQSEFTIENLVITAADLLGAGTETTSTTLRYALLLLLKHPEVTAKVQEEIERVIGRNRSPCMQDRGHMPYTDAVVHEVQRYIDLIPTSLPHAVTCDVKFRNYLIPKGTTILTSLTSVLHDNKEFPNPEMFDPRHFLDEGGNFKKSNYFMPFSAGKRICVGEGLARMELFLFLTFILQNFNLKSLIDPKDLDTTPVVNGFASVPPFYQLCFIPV
# CYP2C19 act = cytochrome P450 2C19 (human) activation; P33261; recombinant CYP2C19, luciferin-H EGE luminescence; active compounds read high; 0 = fully inhibited enzyme, 1 = untreated enzyme; activation factor at 5 µM; 96,000 tested, under 10 active; AID 1025;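 active = activation factor of at least 2 at 5 µM in the primary screen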
# CYP2C9 act = activators of human CYP2C9; P11712; recombinant CYP2C9, luciferin-H conversion, luminescence; active compounds read high; factor 1 = untreated enzyme, 0 = blocked; 96,000 compounds, 1.4% hits; activation factor at 5 µM; AID 1024;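 active = activation factor of 2 or more for CYP2C9 at a 5 µM dose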
# PostGolgi ctrl = growth of the yeast control strain, post-Golgi counter-screen; efflux-deficient yeast background strain, growth absorbance A615, 16 h; 98,000 compounds, 5% hits; inhibition, % at 10 µM
# CYP2C9 inh = blocks human cytochrome P450 2C9; CYP2C9 Supersomes, luciferin-H conversion, luminescence; P11712; 96,000 compounds, 20% hits; inhibition, % at 5 µM;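 active = blocking of liver enzyme CYP2C9 beyond about 50% at 5 µM, limit read from the data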
# A number is an active result; – = inactive; · = no result given. Rule as the data show it, unless noted: active = inhibition above about 30%; inactive = the rest.
SMILES,PostGolgi yeast,CYP2C19 inhib,CYP2C19 act,CYP2C9 act,PostGolgi ctrl,CYP2C9 inh
CC(=O)C1C(=O)C=C(c2ccco2)CC1c1ccccc1 (stereo not given),–,–,–,–,–,–
Cc1noc(C)c1COc1ccc(C(=O)OC(C)C(=O)Nc2ccc(N3CCOCC3)cc2)cc1 (stereo not given),–,–,–,–,–,–
COC(=O)C1CCN(c2nc3ccccc3nc2C(C#N)C(=O)OCC(C)C)CC1 (stereo not given),–,–,–,–,–,–
O=C(Nc1ccccc1N1CCN(C(=O)c2ccc(Cl)cc2)CC1)c1ccc(Br)cc1,–,65.5,–,–,–,81.8
N#Cc1cnn(-c2ncnc3sc(-c4ccccc4)cc23)c1N,–,–,–,–,–,–
O=C(Nc1ccc2c(c1)OCO2)c1cccc(S(=O)(=O)N2CCCC2)c1,–,–,–,–,–,–
Cc1nc(N2C(=O)C(=O)/C(=C(/O)c3ccccc3)C2c2ccco2)sc1C (stereo not given),–,53,–,–,–,61
CCOC(=O)N1CCN(C(=O)CCNS(=O)(=O)c2cc(Br)cnc2N)CC1,–,–,–,–,–,–
O=C(COc1ccccc1Cl)NCc1ccco1,–,–,–,–,–,–
Cc1ccc2cc(C)c3nnc(SCC(=O)Nc4nc5c(s4)CCCC5)n3c2c1,–,57,–,–,–,61
COc1cccc(OC)c1OCCCSc1nc(C)cc(=O)[nH]1,–,–,–,–,–,–
O=C(OCC#CCSc1nnc(-c2cccc3ccccc23)o1)c1cccs1,–,–,–,2,–,–
COc1cccc(-c2nn(C)c3sc(C(=O)NCc4ccccn4)cc23)c1,–,–,–,–,–,–
O=C(CC1NCCNC1=O)OCCCc1ccccc1 (stereo not given),–,–,–,–,–,–
CCN(C(=O)c1sc(N)c(C#N)c1C)C1CCCCC1,–,59,–,–,–,–
Nc1c(C(=O)c2ccccc2)sc2snc(SCC(=O)c3ccccc3)c12,–,–,–,–,–,83
O=C(CN1CCC(O)(c2ccccc2F)CC1)NCCc1c[nH]c2ccccc12,–,–,–,–,–,80
Cn1c(=O)c(-[n+]2ccccc2)c([O-])c2ccccc21,–,–,–,–,–,–
COc1ccc(NC(=O)c2c(OC)cccc2OC)c(OC)c1,–,–,–,–,–,–
CCOC(=O)C1=C(C)N=c2s/c(=C\c3ccc(OC(C)=O)c(OCC)c3)c(=O)n2C1/C=C/c1ccccc1 (stereo not given),–,–,–,–,–,72
CCCCSc1nc(C)c(CC(=O)OC)c(=O)[nH]1,–,–,–,–,–,–
Cc1cccc(C2CC(c3ccc(Br)cc3)Nc3nc(N)nn32)c1 (stereo not given),–,77,–,–,–,–
Cc1cccc(C)c1NC(=O)CSc1nnc(NC(=O)CN2CCOCC2)s1,–,–,–,–,–,–
COc1cc(S(=O)(=O)Nc2cccnc2)ccc1F,–,–,–,–,–,–
CCOC(=O)C(NC(=O)c1ccc(OC)cc1)(N1CCOCC1)C(F)(F)F (stereo not given),–,–,–,–,–,62.9
SMILES,PostGolgi yeast,CYP2C19 inhib,CYP2C19 act,CYP2C9 act,PostGolgi ctrl,CYP2C9 inh
C=CCNC(=O)C(=O)NN=C1CCN(C)CC1,–,–,–,–,–,–
CCS(=O)(=O)NCCc1csc(-c2ccccc2)n1,–,73,–,–,–,–
Cc1ccc(C)c(NC(=O)c2ccc(N(C)S(C)(=O)=O)cc2)c1,–,–,–,–,–,51
COc1cccc(CNC(=O)c2ccccc2N)c1,–,78.2,–,–,–,–
Cc1ccc2c(c1)N(CCC(=O)NCc1cccnc1)C(=O)CO2,–,–,–,–,–,–
CC(C)Cn1c(N)c(C(=O)COC(=O)c2ccc3ccccc3n2)c(=O)n(C)c1=O,–,·,·,·,–,·
CC(=O)Nc1cc(-c2nn(C)c(=O)c3ccccc23)ccc1N1CCOCC1,–,–,–,–,–,–
O=C1C(=O)N(Cc2cccnc2)C(c2ccccn2)/C1=C(/O)c1ccc(Br)cc1 (stereo not given),–,–,–,–,–,86
O=C(N/N=C/c1cn(-c2ccccc2)nc1-c1ccc(F)cc1)c1ccc2c(c1)OCO2,–,–,–,–,–,64
Cc1ccc(S(=O)(=O)N/N=C\c2cccnc2)cc1,–,–,–,–,–,–
CC1CCCC(NC(=O)CSc2ncccc2C(=O)O)C1C (stereo not given),–,–,–,–,–,–
CCC(NS(=O)(=O)c1ccc(C)cc1)C(=O)Nc1ccc(NC(C)=O)cc1 (stereo not given),–,69.8,–,–,–,–
